SMILES strings stand for the structures. Records with an inconclusive call do not appear. Entries that show only a call come without a potency. Calls of active or inactive are those of the source. The call rests on the fitted dose curve; in most records, active means well fitted cell-killing curve with a large enough effect; inconclusive means small, poorly fitted or top-dose-only effect, or effect the other way; inactive means no such curve, though single readings can be large or run the other way.
Potency means the concentration at half of the fitted maximal effect.

The assay is described as follows: Quantitative High-Throughput drug screen in 47 multiple myeloma cell lines against the NCATS MIPE library collection: KMM1_JCRB cell viability assay (AID 1918960). Further: nearly all actives have a fitted effect of over 30% in size. The following applies: KMM1 myeloma viability, CellTiter-Glo ATP luminescence, 48 h; series mostly up to 45.8 µM. The text has this:
PI: Beverly A. Mock Ph.D.
Laboratory of Cancer Biology and Genetics,
Center for Cancer Research, National Cancer Institute,
National Institute of Health, Bethesda, Maryland
Drug resistance and disease progression are common in multiple myeloma (MM) patients, underscoring the need for new therapeutic combinations. […] We hypothesized that effective combinations would reduce MYC expression and enhance p16 activity. […] These preclinical data identify potentially useful drug combinations for evaluation in drug-resistant MM and reveal potential mechanisms of combined drug sensitivity.
Described herein is the primary MIPE qHTS used to cherrypick compounds. Validated compounds were then further tested for potential synergistic activiy.
[1] Peat TJ, Gaikwad SM, Dubois W, Gyabaah-Kessie N, Zhang S, Gorjifard S, Phyo Z, Andres M, Hughitt VK, Simpson RM, Miller MA, Girvin AT, Taylor A, Williams D, D'Antonio N, Zhang Y, Rajagopalan A, Flietner E, Wilson K, Zhang X, Shinn P, Klumpp-Thomas C, McKnight C, Itkin Z, Chen L, Kazandijian D, Zhang J, Michalowski AM, Simmons JK, Keats J, Thomas CJ, Mock BA. Drug combinations identified by high-throughput screening promote cell cycle transition and upregulate Smad pathways in myeloma. Cancer Lett. 2023 Aug 1;568:216284. doi: 10.1016/j.canlet.2023.216284. Epub 2023 Jun 24. PMID: 37356470; PMCID: PMC10408729.
SEQUENCE No. (e.g., 1, 2, 3, etc.); […] (e.g., Cells, Incubation, Reagent, etc.); VALUE and DESCRIPTION.
1; Cells; 5 uL; white, solid bottom 1536-well Greiner assay plate.
2; Compounds; 23 nL; Kalypsis pin tool (Wako USA) equipped with a 1536-well pin head to transfer to the assay plates.
3; Incubation; 48 hours; 37C incubation.
4; Reagent;5uL; CellTiter Glo (Promega).
5; Detector; 425V; Luminescence; Viewlux PerkinElmer.
NOTES (numbers refer to Sequence numbers above)
1. The cell-based screening methods employed in this study were like those previously published. Briefly, the corresponding myeloma cell lines were screened in 1,536-well plates with 500 cells, 5-uL per well for inhibition of cell viability (assessed by measuring ATP levels with CellTiterGlo).
2. NCATS MIPE 4.0 library of approved and investigational drugs were added using the Kalypsis pin tool. Wells treated with DMSO only for 100% viability and media only cells for 0% viability were used as controls.
3. The assay plates were covered and incubated for 48 hours in a 37C, 5% CO2 incubator with controlled humidity.
4. After 48 hours, CellTilter-GloTM luminescent substrate mix (Promega) reagent was added to the assay plate and plates we incubated for 5 min at room temperature.
5. Signal was measured as median relative luminescence units on a ViewLux (PerkinElmer) multiplate reader.
[1] Heske CM, Davis MI, Baumgart JT, Wilson K, Gormally MV, Chen L, Zhang X, Ceribelli M, Duveau DY, Guha R, Ferrer M, Arnaldez FI, Ji J, Tran HL, Zhang Y, Mendoza A, Helman LJ, Thomas CJ. Matrix Screen Identifies Synergistic Combination of PARP Inhibitors and Nicotinamide Phosphoribosyltransferase (NAMPT) Inhibitors in Ewing Sarcoma. Clin Cancer Res. 2017 Dec 1;23(23):7301-7311. doi: 10.1158/1078-0432.CCR-17-1121. Epub 2017 Sep 12. PMID: 28899971; PMCID: PMC6636827.
Regarding `Nc1nc2[nH]cc(CCc3ccc(C(=O)N[C@@H](CCC(=O)O)C(=O)O)cc3)c2c(=O)[nH]1`, the Potency is 0.59 µM (active). In the case of `CC(C)(C)OC(=O)CN(Cc1ccc(Cl)cc1)Cc1ccc([N+](=O)[O-])s1`, the Potency result was “inactive”. To `COCC(=O)NCC=Cc1ccc2ncnc(Nc3ccc(Oc4ccc(C)nc4)c(C)c3)c2c1` belongs 8.33 µM (active); to `Cc1cccc(-c2nn(C(=S)Nc3ccccc3)cc2-c2ccnc3ccccc23)n1`, “inactive”. For the molecule `CCC(C)(C)C(=O)O[C@H]1C[C@@H](C)C=C2C=C[C@H](C)[C@H](CC[C@@H]3C[C@@H](O)CC(=O)O3)[C@H]21`, the Potency was 26.4 µM (active). To `NC(=O)c1ccc(I)c([N+](=O)[O-])c1` belongs “inactive”; to `CC(C=CC1=C(C)CCCC1(C)C)=CC=CC(C)=CC(=O)O`, “inactive”. As to `Cc1cc2c(C(C)C)c(O)c(O)c(C=O)c2c(O)c1-c1c(C)cc2c(C(C)C)c(O)c(O)c(C=O)c2c1O`, the Potency entry was “inactive”.

For `CC(C)OC(=O)C1=CN(C(=O)c2ccc(F)c(F)c2)CC(C)(C)c2c1[nH]c1ccccc21`, the Potency result is “inactive”. The value for `Nc1nc2ccc(OC(F)(F)F)cc2s1` was “inactive”; that for `CCOC(=O)N1CCC(=C2c3ccc(Cl)cc3CCc3cccnc32)CC1` was “inactive”. On to `CC(C)(C)NCC(O)c1ccc(O)c(CO)c1` (stereo not given), for which the Potency is 0.059 µM (active). In the case of `CN(C)c1ccc(Nc2nc(N)n(C(=O)c3c(F)cccc3F)n2)cc1`, the Potency was 11.8 µM (active). The value for `Cc1cc(C=c2sc3nc4ccccc4n3c2=O)c(C)n1-c1ccccc1` was “inactive”. As for `Cn1cnc([N+](=O)[O-])c1Sc1ncnc2nc[nH]c12`, the Potency is 2.96 µM (active). To `Clc1cccc(Cl)c1NC1=NCCN1` belongs “inactive”; to `CS(=O)(=O)c1ccc(C(=O)Nc2ccc(Cl)c(-c3ccccn3)c2)c(Cl)c1`, “inactive”. As to `CC(c1cc2ccccc2s1)N(O)C(N)=O` (stereo not given), the Potency entry was “inactive”. The value for `CCOc1cc(N2CCC(O)CC2)ccc1Nc1ncc2c(n1)N(C)c1ccccc1C(=O)N2C` was 1.18 µM (active); that for `CCOC(=O)C1=C[C@]2(CC)CCCN3CCc4c(n1c1ccccc41)[C@@H]32` was 20.9 µM (active); that for `COc1ccc(C2=N[C@H](c3ccc(Cl)cc3)[C@H](c3ccc(Cl)cc3)N2C(=O)N2CCNC(=O)C2)c(OC(C)C)c1` was “inactive”. Regarding `Cc1ccc(NC(=O)c2cccc(C(C)(C)C#N)c2)cc1Nc1ccc2ncn(C)c(=O)c2c1`, the Potency was 2.35 µM (active). The value for `O=C(NOC[C@H](O)CO)c1ccc(F)c(F)c1Nc1ccc(I)cc1F` was 0.0187 µM (active).

`Cc1cccc(-c2[nH]c(C(C)(C)C)nc2-c2ccc3nccnc3c2)n1`: the Potency was 4.69 µM (active).

With `CNC(=O)c1ccc(N2C(=S)N(c3ccc(C#N)c(C(F)(F)F)c3)C(=O)C2(C)C)cc1F`, the Potency was 9.35 µM (active). The value for `CCCc1nn(C)c2c(=O)[nH]c(-c3cc(S(=O)(=O)N4CCN(C)CC4)ccc3OCC)nc12` was “inactive”; that for `CCCS(=O)(=O)Nc1ccc(F)c(C(=O)c2c[nH]c3ncc(-c4ccc(Cl)cc4)cc23)c1F` was “inactive”.

Regarding `O=C(Nc1nc2ccccc2n1CCN1CCOCC1)c1cccc([N+](=O)[O-])c1`, the Potency was 5.26 µM (active). In the case of `O=NN(CCCl)C(=O)NCCCl`, the Potency entry was “inactive”.

`C[C@]1(c2nc3c(C(N)=O)cccc3[nH]2)CCCN1`: the Potency entry was “inactive”. Take `COc1ccc(CC2=NN3C([C@@H](CCc4ccccc4)[C@@H](C)O)=NC(C)C3C(=O)N2)cc1OC` (stereo not given in full): the Potency result is “inactive”. To `Cc1c(CN2CCN(C(=O)C(C)C)CC2)sc2c(N3CCOCC3)nc(-c3cnc(N)nc3)nc12` belongs 0.059 µM (active); to `CC(C)(Sc1ccc(CCN(CCCCC2CCCCC2)C(=O)NC2CCCCC2)cc1)C(=O)O`, “inactive”. The value for `O=C(O)[C@@H](c1ccc(OCc2ccc3ccccc3n2)cc1)C1CCCC1` was “inactive”. To `OC(CCN1CCCCC1)(c1ccccc1)C1CC2C=CC1C2` (stereo not given) belongs “inactive”; to `Cn1c(=O)c(F)c(Nc2ccc(I)cc2F)c2c(=O)n(C[C@@H](O)CO)cnc21`, 16.6 µM (active); to `O=C(O)CCc1ccc(NCc2cccc(Oc3ccccc3)c2)cc1`, “inactive”. For `Nc1ccc(S(=O)(=O)Nc2ccnn2-c2ccccc2)cc1`, the Potency result is “inactive”.

As to `Cc1cc(-c2ccc(CC(=O)Nc3ccc(-c4cccnc4)cc3)cc2)ccn1`, the Potency was 14.8 µM (active). For `O=C1CCc2cc(OCCCCc3nnnn3C3CCCCC3)ccc2N1`, the Potency entry was “inactive”.

Source of the values: PubChem BioAssay (NCATS).
